Laboratory results: PubChem BioAssay (Tox21)
Unmarked numbers belong to inactive results. Active and inactive are the calls of the source. The call rests on the fitted dose curve; in most records, active means well fitted curve in the direction sought with a large enough effect in the repeat runs; inconclusive means weak or mixed curves; inactive means flat fitted curve, though single readings scatter.

assay: qHTS assay to test for compound auto fluorescence at 460 nm (blue) in HEK293 cells (AID 720678); conditions: blue autofluorescence 405/460 nm; series mostly up to 91.3 µM; fluorescence, % of triamterene: at the top concentration
From the text: National Center for Advancing Translational Sciences [NCATS]
NIH Chemical Genomics Center [NCGC]
U.S. Environmental Protection Agency [EPA]
National Institutes of Environmental Health Sciences [NIEHS]
National Toxicology Program [NTP]
U.S. Food and Drug Administration [FDA]
Compound auto fluorescence often interferes with screening of the compound library against various biological targets and signaling pathways. Some of these compounds may have fluorophoric properties. Such properties may interfere with the assay outputs resulting in false positives and/or negatives. To decrease such complications and ensure the compound activities are relevant in terms of biological response, the Tox21 10K compound library was screened for auto fluorescence.
From the fluorophores used as reporter signals in our screening assays, the auto fluorescence equivalencies of compounds against three fluorophores have been evaluated: Triamterene, Fluorescein and Rose Bengal sodium for blue, green and red fluorescence, respectively. The fluorescence intensities were measured using Excitation/Emission wavelengths at 405/460nm, 485/535nm and 540/590nm for blue, green and red labels, respectively. This assay includes the blue fluorescence data.
Tox21 Assay Protocol Summary:
2,000 HEK293 cells in 5 uL of culture medium containing 10% dialyzed FBS per well were dispensed into black wall/clear bottom 1536-well plates using a Multidrop Combi Dispenser (Thermo Scientific). The assay plates were incubated for 4-5 hr at 37C to allow cell attachment to the well bottom, followed by the transfer of 23 nL compound or DMSO vehicle by a pintool work station (Kalypsys, San Diego, CA). After the assay plates were incubated overnight at 37C and 5% CO2, fluorescence intensities in the assay plates were measured by an Envision (PerkinElmer, Shelton, CT) plate reader using three labels for measuring blue, green and red fluorescence at […] 460, 535 and 590nm respectively.
On the % scale 0 is the no-effect control and ±100 the full control effect.

Row | SMILES | outcome | fluorescence, % of triamterene
1 | CCCC(C)=O | inactive | 
2 | FC(F)(F)c1ccc(Cl)c(Cl)c1 | inactive | 
3 | CC(=O)Nc1cccc(O)c1 | inactive | 
4 | O=C(O)c1ccc2c(c1)C(=O)OC2=O | inactive | 
5 | CCCCCCOCCO | inactive | 
6 | COc1ccc2cc([C@H](C)C(=O)O)ccc2c1 | inactive | 
7 | C=C(C)C(=O)Nc1ccc(Cl)c(Cl)c1 | inactive | 
8 | O=C(O)c1cc(C(=O)O)cc(S(=O)(=O)O)c1 | inactive | 
9 | CSCCC=O | inactive | 
10 | Cc1ccc(N(C)C)cc1 | inactive | 
11 | CCCCC(CC)CO (stereo not given) | inactive | 
12 | CCCCCCCCC/C=C/CC1CC(=O)OC1=O (stereo not given) | inactive | 
13 | CC(C)c1ccc(S(=O)(=O)O)cc1 | inactive | 
14 | CN(C)CCC(c1ccc(Cl)cc1)c1ccccn1 (stereo not given) | inactive | 
15 | CCc1ccc(CCOc2ccc(CC3SC(=O)NC3=O)cc2)nc1 (stereo not given) | inactive | 
16 | O=C(O)c1ccccc1C(c1ccc(O)cc1)c1ccc(O)cc1 |  | -0.0104%
17 | C#CCN(C)Cc1ccccc1 | inactive | 
18 | O=S(=O)(O)c1ccc2ccccc2c1 | inactive | 
19 | Cc1occc(=O)c1O | inactive | 
20 | C[C@H]1C[C@H]2[C@@H]3CCC4=CC(=O)C=C[C@]4(C)[C@@]3(F)[C@@H](O)C[C@]2(C)[C@@]1(O)C(=O)CO | inactive | 

Row | SMILES | outcome | fluorescence, % of triamterene
21 | c1ccc2scnc2c1 | inactive | 
22 | Cc1ccc2oc(=O)ccc2c1 | inactive | 
23 | CC(=O)c1ccccc1 | inactive | 
24 | CC1CCC(C(C)C)C(O)C1 (stereo not given) | inactive | 
25 | Nc1ccccc1[N+](=O)[O-] | inactive | 
26 | O=C(Oc1ccccc1)c1ccccc1 | inactive | 
27 | CCCCCCCCCCCCOCCO |  | -0.0391%
28 | C[C@H]1C[C@@H]2[C@H]([C@@H](O)C[C@@]3(C)[C@H]2CC[C@]3(O)C(=O)CO)[C@@]2(C)C=CC(=O)C=C12 | inactive | 
29 | O=C(O)c1cc(=O)c2c(OCC(O)COc3cccc4oc(C(=O)O)cc(=O)c34)cccc2o1 | inactive | 
30 | OCC(CO)(CBr)CBr | inactive | 
31 | CCCSc1ccc2nc(NC(=O)OC)[nH]c2c1 | inactive | 
32 | C=C(C)C(=O)OCCOCCOCCOC(=O)C(=C)C | inactive | 
33 | CC[C@H](C)C(=O)O[C@H]1C[C@@H](C)C=C2C=C[C@H](C)[C@H](CC[C@@H]3C[C@@H](O)CC(=O)O3)[C@H]21 | inactive | 
34 | C=C(C)C(=O)O[C@H]1C[C@@H]2CC[C@@]1(C)C2(C)C | inactive | 
35 | CN(C)CCC(c1ccccc1)c1ccccn1 (stereo not given) | inactive | 
36 | O=P(OC(CCl)CCl)(OC(CCl)CCl)OC(CCl)CCl | inactive | 
37 | O=C(O)CCCCCCCCCCC(=O)O | inactive | 
38 | CC(=O)CC(=O)Nc1ccccc1 | inactive | 
39 | CCc1cccc(C)c1N | inactive | 
40 | O=C(O)[C@H](O)[C@@H](O)[C@H](O)[C@H](O)CO | inactive | 
